These results are taken from PubChem BioAssay (EPA / NIEHS).

Test [1] is described as follows: BSK_SAg_PBMCCytotoxicity: PBMC Cytotoxicity Assessment in the BioMAP Diversity Plus: SAg Assay (AID 2283093).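 Also: PBMC viability measured as Alamar Blue reduction fluorescence at 546/580 nm; fitted both ways against DMSO so a hit may be loss or gain of signal.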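 As to AC50: PBMC superantigen activated with SEB plus TSST-1 one hour after compound addition.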 The following applies: primary human HUVEC with PBMC. In short, it runs like this:
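Human umbilical vein endothelial cells co-cultured with PBMC; PBMC (75,000/well) pre-treated with compound 1 h, then activated with SEB and TSST-1 (20 ng/mL final each) for 90 h. Alamar Blue added 6 h, fluorescence 546/580 nm; bidirectional fit versus DMSO.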

Read-out in test [2]: Interleukin-8 (IL8), CXCL8 (gene 3576)
Briefly: BSK_SAg_IL8: BioMAP Diversity Plus: SAg Assay for Interleukin-8 (IL8) Biomarker Activity (AID 2283094). The conditions noted are these: primary human HUVEC with PBMC; actives raise or lower the signal. Summed up:
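ELISA read-out of IL-8 in a primary human vascular co-culture (umbilical vein endothelium plus PBMC), taken 24 h after compound addition. Values derive from bidirectional fits against DMSO negative controls.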

Test [3] in a line: BSK_SAg_Proliferation: Cell Proliferation Assessment in the BioMAP Diversity Plus: SAg Assay (AID 2283095).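 Also: relative cell number as total protein by SRB absorbance in sub-confluent culture.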 The following applies: primary human HUVEC with PBMC. In short, it runs like this: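 Cells (endothelium plus PBMC, human primary) were dosed with chemical, cultured 96 h, fixed in 10% TCA and stained with 0.1% SRB. Absorbance at 560 nm gave relative protein, fitted bidirectionally relative to DMSO.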

Test [4] can be described thus: BSK_SAg_SRB: Viability Assessment in the BioMAP Diversity Plus: SAg Assay (AID 2283096).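 Also: cells read one day after compound addition; hits may be either gain or loss of signal compared with DMSO.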 The following applies: primary human HUVEC with PBMC. Summed up:
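Endothelial/PBMC primary human co-culture; compound 24 h; fix 10% TCA, stain 0.1% SRB, A560; protein content as cytotoxicity proxy; bidirectional curve fit, DMSO = baseline.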

Test [5] deals with human CYP2B6, CYP2B6 (gene 1555) (UniProt P20813). The test can be described thus: NVS_ADME_hCYP2B6: NovaScreen (NVS) CYP450-related Enzyme Activity (ADME) Assay for human CYP2B6 (AID 2283101; active = hit-call score of the fitted dose curve at least 0.9, where 1 is the maximum). In short, it runs like this: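 Compounds were first screened in duplicate at 10 uM against recombinant enzyme, with the fluorescent product measured after 1 hour. Active compounds were retested over a concentration series. Loss of fluorescence versus acetonitrile control was scored as reduced enzyme activity.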
Chain of human CYP2B6, CYP2B6 (gene 1555) (P20813 whole entry, looked up): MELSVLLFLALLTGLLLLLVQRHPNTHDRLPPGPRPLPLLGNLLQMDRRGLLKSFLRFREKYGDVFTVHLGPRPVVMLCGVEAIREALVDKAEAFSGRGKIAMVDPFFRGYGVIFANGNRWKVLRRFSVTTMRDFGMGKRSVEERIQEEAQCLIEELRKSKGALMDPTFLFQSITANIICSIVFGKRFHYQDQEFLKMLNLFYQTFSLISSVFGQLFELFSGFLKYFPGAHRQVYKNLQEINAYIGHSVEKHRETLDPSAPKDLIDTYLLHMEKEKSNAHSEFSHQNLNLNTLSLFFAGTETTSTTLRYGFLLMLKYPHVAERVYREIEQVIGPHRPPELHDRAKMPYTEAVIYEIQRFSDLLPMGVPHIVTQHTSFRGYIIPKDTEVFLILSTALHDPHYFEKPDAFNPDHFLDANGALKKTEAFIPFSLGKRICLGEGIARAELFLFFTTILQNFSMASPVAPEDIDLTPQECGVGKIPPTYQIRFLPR

Test [6] addresses human CYP1A2, CYP1A2 (gene 1544) (UniProt P05177). Briefly: NVS_ADME_hCYP1A2: NovaScreen (NVS) CYP450-related Enzyme Activity (ADME) Assay for human CYP1A2 (AID 2283102; active = hit-call score of the fitted dose curve at least 0.9, where 1 is the maximum;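 also: potency for inhibition since loss of fluorescence marks reduced CYP1A2 activity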). Summed up:
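Recombinant human CYP1A2 from insect cells, cell-free, fluorogenic substrate; read 0.5 h after dosing with loss of fluorescence signal indicating inhibition. Primary screen in duplicate at 10 uM, acetonitrile as negative control.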

Records with an inconclusive call do not appear. The source made the active and inactive calls. The calls were made as follows, unless noted: active = hit-call score of the fitted dose curve at least 0.9, where 1 is the maximum; inactive = score below 0.9.

Chain of human CYP1A2, CYP1A2 (gene 1544) (P05177 whole entry, looked up): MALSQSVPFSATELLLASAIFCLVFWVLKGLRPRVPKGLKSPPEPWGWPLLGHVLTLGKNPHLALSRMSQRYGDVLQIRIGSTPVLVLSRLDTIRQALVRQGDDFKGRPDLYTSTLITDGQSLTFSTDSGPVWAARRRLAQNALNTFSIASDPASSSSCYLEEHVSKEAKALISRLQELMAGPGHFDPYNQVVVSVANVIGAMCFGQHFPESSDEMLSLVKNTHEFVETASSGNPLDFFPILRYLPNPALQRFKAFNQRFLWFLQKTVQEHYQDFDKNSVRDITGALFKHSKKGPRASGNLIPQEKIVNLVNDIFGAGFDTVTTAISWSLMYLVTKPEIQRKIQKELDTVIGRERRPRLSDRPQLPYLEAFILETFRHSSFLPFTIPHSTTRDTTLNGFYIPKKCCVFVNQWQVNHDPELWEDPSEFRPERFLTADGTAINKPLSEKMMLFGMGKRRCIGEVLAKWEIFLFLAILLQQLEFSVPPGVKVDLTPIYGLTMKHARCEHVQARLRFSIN

In the case of `Cc1ccc(C(C)C)cc1`, the result in test [1], in test [2], in test [3] and in test [4] was inactive.

Broadly, the AC50 is the concentration giving half of the maximal activity seen. With `CCCCCCCC[Si](OCC)(OCC)OCC`, the AC50 in test [1] is 18.7 µM (active); in test [4], 31.7 µM (active). For the same molecule, the outcome in test [2] and in test [3] was inactive.

In the case of `Cc1cc(F)ccc1-c1cc(N2CC[C@@H](O)[C@H]2CO)ncc1N(C)C(=O)C(C)(C)c1cc(C(F)(F)F)cc(C(F)(F)F)c1`, the AC50 was 7.85 µM (active) in test [1], 7.96 µM (active) in test [2], 5.7 µM (active) in test [3] and 10.8 µM (active) in test [4].

As to `CCN(Cc1cccc(S(=O)(=O)O)c1)c1ccc(C(=C2C=CC(=[N+](CC)Cc3cccc(S(=O)(=O)O)c3)C=C2)c2ccccc2S(=O)(=O)[O-])cc1`, the AC50 in test [1] is 10 µM (active). The result in test [2] and in test [4] was inactive.

For `CC[C@@H]1C[C@H](N(Cc2cc(C(F)(F)F)cc(C(F)(F)F)c2)C(C)=O)c2cc(C(F)(F)F)ccc2N1C(=O)OC(C)C`, the outcome in test [1], in test [2], in test [3] and in test [4] was inactive.

As to `CCO[Si](CCCNC(N)=O)(OCC)OCC`, the result in test [1], in test [2], in test [3] and in test [4] was inactive.

On to `C[C@]12CC[C@@H]3c4ccc(O)cc4CC[C@H]3[C@@H]1CCC2=O`, for which the outcome in test [1], in test [2], in test [3] and in test [4] was inactive.

Turning to `CC(C)(c1cc(Br)c(O)c(Br)c1)c1cc(Br)c(O)c(Br)c1`, the AC50 was 33.3 µM (active) in test [1], 30.4 µM (active) in test [2], 25.4 µM (active) in test [3] and 29.4 µM (active) in test [4].

For the molecule `CC1(C)NC(=O)N(c2ccc([N+](=O)[O-])c(C(F)(F)F)c2)C1=O`, the result in test [1], in test [2], in test [3] and in test [4] was inactive. Further, the figures for the AC50 in test [5] and in test [6] were 7.49 µM (active) and 5.28 µM (active), respectively.

On to `c1ccc2ccccc2c1`, for which the result in test [1], in test [2], in test [3] and in test [4] was inactive.
